Screening results (PubChem BioAssay)
This is a sample that favours compounds with a hit; in the whole collection about 7.9% have one here.
HCV inhibitor = blocks hepatitis C virus; Huh7.5.1 HCVcc-Cre infection, luciferase reporter, 44 h; Potency, µM (series often up to 41.8 µM), for inactives: at the highest dose activity change, negative = inhibition, usual class: inhibitors; 340,000 compounds, 3.4% hits; AID 651820; also: potency is read from the fitted curve at half-maximal effect; % is scaled to controls: 0 for no effect and ±100 for the full control effect
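Seed cells (1,000/well) for 4 h; treat with compound and infect with HCVcc-Cre, moi about 0.5. Incubate 44 h, then detect luciferase activity.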
MARV entry inh = inhibitors of Marburg virus binding or cell entry. Marburg virus pseudotyped entry inhibition, cell reporter. Potency, µM (titrated, usually from 37.8 µM), without a hit: at the highest dose activity change, negative = inhibition, actives largely listed as inhibitors. 300,000 compounds, 1.8% hits; calls by dose curve; tested in HEK293 cells; also: potency is read from the fitted curve at half-maximal effect; % is scaled to controls: 0 for no effect and ±100 for the full control effect
HCMV antiviral = inhibitors of human cytomegalovirus | HFF cells, HCMV-luciferase reporter, 72 h; stronger effect = lower value | activity change, negative = inhibition, % at 57.5 µM | 410,000 compounds, 4.5% hits; in the data active = activity change below about -60%; inconclusive = no clear call, values can overlap the other calls; inactive = above about -39%; also: % is scaled to controls: 0 for no effect and ±100 for the full control effect
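Cell-based, HFFs, 1000 cells/well, 16 h 37C; cpds in DMSO + HCMV-luc, MOI 1 PFU/cell; 72 h 37C; OneGlo luminescence after 5 min RT; norm. to buffer vs Salinomycin 10uM.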
Lassa entry inh = inhibitors of Lassa virus binding or cell entry | Potency, µM (series often up to 37.9 µM), for inactives: at the highest dose activity change, negative = inhibition, hits mostly inhibitors | 300,000 compounds, 1.2% hits | Lassa virus pseudotype entry inhibition, cell reporter; calls by dose curve; tested in HEK293 cells; also: potency is read from the fitted curve at half-maximal effect; % is scaled to controls: 0 for no effect and ±100 for the full control effect; nearly all actives have a fitted effect of over 50% in size
FMDV inh = antivirals against foot and mouth disease virus. FMDV antiviral cell-based qHTS. Potency, µM (titrated, usually from 57.9 µM), without a hit: top-dose activity change, negative = inhibition, most hits filed as inhibitors. 410,000 compounds, 1.2% hits. AID 1159524; calls by dose curve; tested in HEK293T cells; also: read-out not given here; potency is read from the fitted curve at half-maximal effect; % is scaled to controls: 0 for no effect and ±100 for the full control effect; nearly all actives have a fitted effect of over 45% in size
HCV inh confirm = confirmation of hepatitis C virus inhibitors; HCVcc-Cre infectious virus cell assay, luciferase, inhibition; Potency, µM (series often up to 41.8 µM), for inactives: at the top dose activity, negative = inhibition, actives largely listed as inhibitors; 640 compounds, 78% hits; shares compounds with HCV inhibitor; also: potency is read from the fitted curve at half-maximal effect; nearly all actives have a fitted effect of over 80% in size
HCV cytotox = toxic to HCV host cells, flagging false HCV inhibitors; Potency, µM (highest dose often 41.8 µM), inactives show at the highest dose activity change, negative = cytotoxicity, most hits filed as inhibitors; shares compounds with HCV inhibitor; AID 720576; HCV host cell line cytotoxicity counterscreen; 640 compounds, 22% hits;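 also: potency is read from the fitted curve at half-maximal effect; 44 h compound exposure; % is scaled to controls: 0 for no effect and ±100 for the full control effect; nearly all actives have a fitted effect of over 55% in size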
Numbers without * were called inactive; u = inconclusive; x = no result shown; [ ] = remark or other dose. Unless noted, calls follow the shape of the dose curve; as a rule, active = well fitted curve in the direction sought with a large enough effect; inconclusive = small, poorly fitted or top-dose-only effect, or another doubt; inactive = no such curve, though single readings can be large; an effect the other way counts as inactive or inconclusive.

SMILES	HCV inhibitor	MARV entry inh	HCMV antiviral	Lassa entry inh	FMDV inh	HCV inh confirm	HCV cytotox
Cc1ccc(-c2csc(Cc3nc(-c4cc5ccccc5oc4=O)cs3)n2)cc1	5µM*	u	-80*	-54%	x	5µM*	6.3µM*
CCc1nc2c(OCc3cccc(Cl)c3)cccn2c1N(C)C(=O)c1ccc(C)cc1	x	x	-6	x	x	x	x
Cc1cccc(Nc2nc(-c3c(C)nc4ccccn34)cs2)c1	2.5µM*	u	-95*	u	x	14µM*	25µM*
COc1cccc(C(=O)Nc2ccc3c(c2)CCCN3C(=O)c2cccs2)c1OC	4.5µM*	x	-33	u	-15%	25µM*	u
N#C/C(=C\c1cc([N+](=O)[O-])c(N2CCCCC2)cc1N1CCCCC1)c1nn(-c2ccccc2)c(N)c1C#N	u	12%	29	-11%	-8%	10µM*	40%
C/C(=N\Nc1ccc2nncn2n1)c1ccccn1	2µM*	u	-96*	u	23%	5.6µM*	u
Cc1ccc2c(c1)[C@H]1[C@H](CO2)[C@H](c2ccccc2)[C@]2(C)C(=O)N(Cc3ccc(F)cc3)CC(=O)N12	u	x	21	x	u	u	24%
CC1(C)C[C@@]2(C)CCC3=CC(=O)C=C[C@@]32O1	x	x	-26	x	x	x	x
N=c1c(C(=O)NCc2ccc3c(c2)OCO3)cc2c(=O)n3ccccc3nc2n1Cc1cccnc1	6.3µM*	-23%	-13	3%	23%	14µM*	0%
O=C(Nc1cccc(NC(=O)c2ccc(-c3ccc(Br)cc3)o2)c1)c1ccco1	6.3µM*	u	u	u	-10%	7µM*	17%
Cc1nn2c(C)c(C(=O)NC(C)c3ccccc3)cnc2c1-c1ccc(F)cc1 (stereo not drawn)	x	x	-20	3%[46.1 µM]	-20%	x	x
COc1ccc(CNC(=O)C2=C(C)C(=O)OC23CCN(C(C)=O)CC3)cc1	x	x	0	0%[46.1 µM]	9%	x	x
CN(C(=O)COC(=O)Cc1c(F)cccc1Cl)c1c(N)n(Cc2ccccc2)c(=O)[nH]c1=O	-19%	15%	5	0%	0%	x	x
COc1cc(OC)cc(-c2c(-c3ccc(F)cc3)c3cc(-c4ccc5[nH]ccc5c4)ccc3n2C)c1	3.2µM*	x	-29	x	52%	7.9µM*	u
CCOc1ccccc1C(=O)Nc1ccc2nc(N3CCN(c4ncccn4)CC3)cc(C)c2c1	2.2µM*	13µM*	x	u	8.9µM*	5µM*	-79%
Cc1csc(N2CCN(c3cc4c(cc3Cl)nc(-c3ccncc3)n4CCCN3CCCC3)CC2)n1	u	x	6	x	u	14µM*	67%
COc1ccc(-c2cc(C(F)(F)F)c(C#N)c(SCC(=O)Nc3ccc(F)cc3)n2)cc1	x	20%[46.1 µM]	9	2%[46.1 µM]	5%	x	x
C/C(CCc1oc2ccccc2c1-c1ccc(C)o1)=N/O	7.9µM*	u	-21	-14%	-18%	25µM*	16%
O=C(CCc1nnc2n(Cc3ccc(Cl)cc3)c(=O)c3ccccc3n12)N1CCN(c2ccccn2)CC1	3.5µM*	-10%[46.1 µM]	x	-1%[46.1 µM]	u	4µM*	48%
COc1ccccc1NC(=O)c1ccc(SCC(=O)NCc2ccccc2Cl)c([N+](=O)[O-])c1	u	-18%	-4	6%	-14%	u	43%
C=C(C(=O)O)C(CCCCCC)C(=O)O (stereo not drawn)	0.63µM*	x	-8	x	-14%	-16%	-11%
Cc1ccc2c(=O)cc(C(=O)Nc3ccc(S(=O)(=O)N4CCCCC4C)cc3)oc2c1C (stereo not drawn)	x	20%[46.1 µM]	3	5%[46.1 µM]	-16%	x	x
COc1cc2c(cc1OC)C(C)N(C(=O)[C@@H](NC(=O)c1ccccc1)C(C)C)CC2 (stereo partly drawn)	1.4µM*	u	u	u	-19%	u	6%
CCCC(C(=O)NCc1cccc(Cl)c1)N1Cc2ccccc2C1=O (stereo not drawn)	x	x	-4	-12%[46.1 µM]	2%	x	x
CSc1scc2c1-c1nc(SCC(=O)C(C)(C)C)ncc1CC2	8.9µM*	x	u	x	-5%	25µM*	-16%
SMILES	HCV inhibitor	MARV entry inh	HCMV antiviral	Lassa entry inh	FMDV inh	HCV inh confirm	HCV cytotox
CCNc1cc(N2CCCC2)ccc1[N+](=O)[O-]	u	-11%	-14	3%	-8%	x	x
COc1ccccc1C(=O)NC1(C(F)(F)F)C(=O)Nc2c1c(=O)[nH]c(=O)n2-c1ccccc1 (stereo not drawn)	x	1%[46.1 µM]	5	16%[46.1 µM]	-6%	x	x
CCn1c(Cl)c(C=O)s/c1=N\S(=O)(=O)c1ccccc1	3.2µM*	x	u	x	u	20µM*	11µM*
CCn1c(=O)cc(OCC(=O)N2CCCCCC2)c2ccccc21	-12%	-2%	161	-10%	-13%	x	x
Cc1cccc(OCc2nc(CC(=O)Nc3ccc(C)c(C)c3)cs2)c1	x	-1%[46.1 µM]	0	9%[46.1 µM]	3%	x	x
O=C1CC(/C=C/c2ccccc2)=Nc2ccccc2N1	-29%	x	-23	x	60%	x	x
CCN1C(=O)NC(c2ccccc2)C(C(=O)OC)=C1C (stereo not drawn)	x	7%[14.2 µM]	x	x	x	x	x
CCn1c(=O)c2cc(C(=O)Nc3ccccc3OC)sc2c2ccccc21	u	x	0	x	-11%	14µM*	-15%
CC(C)N(C(=O)Nc1ccc2nsnc2c1)C(C)C	4.5µM*	x	-101*	x	0%	-16%	35%
CCOC(=O)c1sc2cccc(F)c2c1S(=O)(=O)NCc1ccccc1Cl	x	x	9	17%[46.1 µM]	0%	x	x
Cc1ccc(NCC(=O)N/N=C\c2ccc([N+](=O)[O-])o2)cc1	3.2µM*	u	-82*	-29%	x	14µM*	u
Cc1ccc(N(C(=O)CCl)C(C(=O)NC2CCCCC2)c2cccnc2)cc1C (stereo not drawn)	0.89µM*	u	-99*	7.9µM*	7.9µM*	0.5µM*	0.4µM*
CCn1c(=NC(=O)C2COc3ccccc3O2)sc2c(C)ccc(OC)c21 (stereo not drawn)	u	x	u	x	u	13µM*	36%
Cc1ccc(CN(Cc2ccccc2)C(=S)Nc2ccccc2C)o1	3.2µM*	-2%[46.1 µM]	55	u	-11%	-24%	36%
